Source: PubChem BioAssay
Calpain2 inh: inhibitors of pig calpain II, primary screen, biochemical, fluorogenic peptide substrate, 1536-well; purified calpain II, 30 min; inhibition, % at 16 µM; 220,000 tested, 0.37% active;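 active = inhibition above about 50%, limit read from the data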
WT yeast gro inh: growth inhibition of WT strain, primary screen, mitochondrial fusion inhibitor project, WT and mutant strains, chemical genetic; mitochondrial fusion phenotypic screen; inhibition, % at 10 µM; 190,000 tested, 2.1% active; AID 1362, 2008; in the data active = inhibition above about 58%; tested in S. cerevisiae
ROMK mod: ROMK potassium channel modulators, primary screen, cell-based, thallium flux, MLSMR library; ATP-sensitive inward rectifier potassium channel 1 (Homo sapiens), P48048; Tet-inducible ROMK, thallium flux fluorescence; actives lie on both sides; B-score at 10 µM; 130,000 tested, 2% active;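 active = signal ratio slope over the read window, or its plate-corrected B-score, at least 3 SD from the plate mean, either direction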;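 note: B-score of the F/F0 ratio slope over 7 to 12 s after thallium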
Target sequence (P48048 whole entry, looked up): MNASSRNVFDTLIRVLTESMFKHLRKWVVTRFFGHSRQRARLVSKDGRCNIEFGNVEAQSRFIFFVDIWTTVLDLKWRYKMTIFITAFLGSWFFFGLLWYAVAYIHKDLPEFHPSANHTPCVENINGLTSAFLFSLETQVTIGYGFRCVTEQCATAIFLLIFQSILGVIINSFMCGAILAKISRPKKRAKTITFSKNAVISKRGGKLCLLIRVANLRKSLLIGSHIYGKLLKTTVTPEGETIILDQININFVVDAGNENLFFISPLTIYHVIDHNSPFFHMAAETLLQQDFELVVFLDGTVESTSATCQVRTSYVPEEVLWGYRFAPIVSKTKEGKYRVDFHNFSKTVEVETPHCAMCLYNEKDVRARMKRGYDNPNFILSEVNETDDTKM
L major viab: Leishmania major promastigote growth inhibition, primary screen | Leishmania major promastigotes, resazurin fluorescence viability | 200,000 tested, 9% active | inhibition, % at 10 µM; in the data active = inhibition above about 50%;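 note: promastigotes grown with compound for 44 hours at 28 °C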
KCC2 mod: KCC2 cotransporter modulators, thallium flux, primary screen, cell-based, HEK293 KCC2, FluoZin-2 fluorescence, MLSMR; KCC2 cells, thallium flux FluoZin-2 fluorescence; 190,000 tested, 2.2% active; AID 1456, 2008; Solute carrier family 12 member 5 (Homo sapiens), Q9H2X9; B-score of Tl+ flux slope (higher = more flux/activation; lower = inhibition) at 10 µM;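 active = thallium flux slope and its plate-corrected score both differing from the plate sample mean at a set confidence after two filtering rounds, in either direction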;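 note: slope of fluorescence scaled to starting intensity during 10 to 20 s after thallium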
KCC2 secondary: KCC2 modulators in sodium-free buffer, confirmation, cell-based, HEK293 KCC2, thallium flux, secondary assay; shares compounds with KCC2 mod; FluoZin2 fluorescence; stronger effect = higher value; normalised thallium flux (F/F0 slope) at 10 µM; 3,700 tested, 15% active;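 active = thallium flux slope above the same plate's solvent-only control mean plus 3 SD; inconclusive = the two replicate wells disagree; inactive = no significant difference from solvent-only control wells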
KCC2 bumet counter: thallium flux persisting under bumetanide in KCC2 cells, confirmation, counter-screen for KCC2 modulator project, cell-based, HEK293 KCC2, FluoZin2, secondary assay 3; AID 1714, 2009; 3,700 tested, 49% active; HEK293-KCC2 + bumetanide/ouabain; stronger effect = higher value; shares compounds with KCC2 mod; normalized thallium flux at 10 µM;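 active = thallium entry rate above the same plate's blocked-transporter control wells by more than 3 SD; inconclusive = the two repeat wells disagree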;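 note: raw slope of fluorescence over initial fluorescence between 10 and 20 s after thallium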
KCC2 secondary2: KCC2 modulators without ouabain present, confirmation, cell-based, HEK293 KCC2, thallium flux, FluoZin2, secondary assay 2; shares compounds with KCC2 mod; thallium flux FluoZin2 fluorescence; actives lie on both sides; F/F0 rise rate, 10–20 s post-thallium; normalized thallium flux at 10 µM; 3,700 tested, 23% active; AID 1715, 2009;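 active = thallium flux slope more than 3 SD above or below the plate's solvent-only control mean, mostly below; inconclusive = the two repeat wells disagreed; inactive = no significant shift from solvent-only controls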;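 note: raw slope with 0.1% DMSO as baseline and bumetanide as block control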
HEK counter1: thallium flux modulation in parental HEK cells, confirmation, counter-screen for KCC2 modulator project, cell-based, counterscreen 1. shares compounds with KCC2 mod. HEK293 parental cells, thallium flux FluoZin2, ouabain; baseline-ratio fluorescence slope, 10–20 s after thallium. thallium flux rate (normalised fluorescence) at 10 µM. 3,700 tested, 46% active;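 active = thallium flux rate significantly above the same plate's solvent-only control wells, beyond their mean plus 3 SD; inconclusive = the two replicate wells gave conflicting results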
KCC2 ouabain: KCC2 inhibitors and activators, ouabain retest, confirmation, HEK-KCC2 cells. shares compounds with KCC2 mod. HEK293-KCC2, thallium flux FluoZin2 fluorescence; bidirectional: low = inhibitor, high = activator. raw Tl+ flux slope (below DMSO = inhibition, above = activation) at 10 µM. 3,700 tested, 48% active. AID 1717, 2009;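 active = thallium flux slope beyond 3 SD from same-plate DMSO control mean in most replicates, usually higher, sometimes lower; inconclusive = repeat tests gave conflicting results; inactive = no significant difference from controls in most replicates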;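 note: slope of initial-normalized fluorescence between seconds 10 and 20 after thallium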
HEK293 Tl flux2: native HEK Tl+ uptake effects, second counter-screen – HEK cells, counterscreen 2, counter-screen for KCC2 modulator project, confirmation | shares compounds with KCC2 mod | HEK293 parental, thallium flux FluoZin-2 fluorescence slope | thallium flux slope at 10 µM | 3,700 tested, 33% active | AID 1718, 2009;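 active = thallium flux slope above the same plate's solvent-control mean plus 3 SD in both duplicate wells; inconclusive = duplicate wells that disagreed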;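 note: run without ouabain in cells lacking the KCC2 cotransporter; slope of fluorescence scaled to its starting value between 10 and 20 s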
Active calls of the source: *; ? = inconclusive; . = not tested or not shown. Only some compounds are listed: those with a hit (about 12% of all), similar ones and a draw of the others.

SMILES | Calpain2 inh | WT yeast gro inh | ROMK mod | L major viab | KCC2 mod | KCC2 secondary | KCC2 bumet counter | KCC2 secondary2 | HEK counter1 | KCC2 ouabain | HEK293 Tl flux2
N#Cc1cn(OCc2ccccc2)c(=O)[nH]c1=O | -12 | -1 | 0.15 | -9 | -0.12 | . | . | . | . | . | .
COc1ccc(OC)c(NC(=O)c2ccno2)c1 | -11 | -1 | 0.94 | 1 | 0.95 | . | . | . | . | . | .
COc1ccc(CNC(=O)C2COc3ccccc3O2)c(OC)c1 (configuration not stated) | 18 | -15 | . | -4 | . | 0.01 | 0.0057 | 0.034 | 0.0042 | 0.019 | 0.012
Cc1cc(C)c(C(=O)/C=C/c2cccs2)c(=O)[nH]1 | -1 | 1 | 0.041 | 10 | 0.36 | . | . | . | . | . | .
CCCNC(=O)c1cc(-c2ccc(OC)cc2)n(CCCOC)c1C | -3 | -5 | 1.1 | -1 | 1.1 | . | . | . | . | . | .
S=c1[nH]nc(CNc2cccc(Cl)c2)o1 | 8 | -2 | 0.8 | -5 | -5.2* | 0.0069 | ? | 0.025* | 0.0077 | 0.014* | 0.01
COc1ccc(C(c2nnnn2Cc2cccs2)N2CCN(c3ccccc3F)CC2)cc1 (configuration not stated) | 31 | 13 | . | 30 | -4.1* | 0.0068 | ? | ? | 0.0076 | 0.018* | 0.011
O=C(Cn1cnc2c(nnn2Cc2ccccc2F)c1=O)OCc1ccccc1 | -5 | -23 | . | -7 | -7.4* | 0.0082 | 0.0063 | 0.033 | 0.0044 | 0.015* | 0.012
O=c1c2ccccc2nc(-c2ccc(Cl)cc2Cl)n1O | -11 | -1 | 0.58 | 1 | 5.7* | 0.012* | 0.02* | 0.034 | 0.012* | 0.029* | 0.011
COc1cc(OC)c(NC(C)C(=O)N2CCCC2)cc1Cl (configuration not stated) | 17 | -5 | 1.2 | 2 | 0.2 | . | . | . | . | . | .
O=C(CC(C(=O)N1CCc2ccccc21)n1ccnc1)N1CCc2ccccc2C1 (configuration not stated) | 1 | 0 | . | 100* | -6.2* | ? | 0.0049 | 0.024* | 0.0069 | ? | 0.01
Cc1nnc2c3ccccc3c(-c3cccc4ccccc34)nn12 | -14 | 11 | -0.42 | 9 | . | . | . | . | . | . | .
O=C(/C=C\Nc1ccc2c(c1)OCO2)c1ccc(Cl)s1 | -5 | -16 | -0.016 | 8 | -0.028 | . | . | . | . | . | .
Cc1ccc(-c2nc3cccnc3s2)cc1NS(=O)(=O)c1ccc2c(c1)OCCO2 | -43 | 49 | . | 30 | -0.37 | . | . | . | . | . | .
N#CC1=C(N)NC(SCc2ccccc2)=C(C#N)C12CCCCC2 | 38 | 13 | . | 99* | -3.2* | 0.0057 | 0.0046 | ? | 0.0072 | 0.017 | 0.011
